Compound activity deposited in PubChem BioAssay by National Center for Advancing Translational Sciences (NCATS).
A selection: hits, their analogues and other compounds. The true share with any hit is near 12%.
Pf growth 96h: P. falciparum growth inhibition at 96 hour, primary screen for plastid delayed-death inhibitors. P. falciparum luciferase reporter growth, 96 h. Potency, µM (highest dose often 28.7 µM), actives largely listed as inhibitors. 320,000 tested, 6.9% active
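96 h incubation, 37 C, 5% CO2, of luciferase-reporter P. falciparum-infected RBCs (2% hematocrit, 0.05% parasitemia final) with test compounds; endpoint luminescence.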
Pf growth 48h: P. falciparum growth inhibition at 48 hours (one generation); Potency, µM (highest dose often 28.7 µM), usual class: inhibitors; P. falciparum luciferase growth in erythrocytes, 48 h; AID 504832; 310,000 tested, 5.9% active
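In quantitative HTS format, infected erythrocytes bearing luciferase-reporter parasites were treated for a single generation at 37 C. Luminescence after adding detection reagent served as the growth measure.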
HCV inhibitor: inhibitors of hepatitis C virus infection. Huh7.5.1 HCVcc-Cre infection, luciferase reporter, 44 h. Potency, µM (series often up to 41.8 µM), most hits filed as inhibitors. 340,000 tested, 3.4% active. AID 651820
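Infectious HCVcc-Cre (~0.5 moi) was added to cells just after compound, with cells seeded 4 h earlier at 1,000 per well. Luciferase activity after 44 h culture reported infection; substrate was incubated 15 min at room temperature before reading.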
SARS PLpro yeast: blocks SARS-CoV papain-like protease in a yeast assay; S. cerevisiae expressing SARS-CoV PLpro, growth rescue; Potency, µM (series often up to 32.9 µM), most hits filed as activators; 330,000 tested, 0.19% active; AID 485353; calls by dose curve; note: nearly all actives have a fitted effect of over 55% in size
NS1 function inh: influenza NS1 inhibition | Potency, µM (doses to about 46.1 µM) | 270,000 tested, 0.4% active; calls by dose curve; note: actives are rising curves; nearly all actives have a fitted effect of over 50% in size
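Read-out: OD600 growth recovery of NS1-expressing budding yeast. Cells grown overnight at 30C in -URA glucose medium, washed, resuspended and diluted 1:100 in 2% galactose assay medium, pH 6.0. Same strain lacking NS1 served as positive control.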
AMA1 RON2 block: AMA1-RON2 (P. falciparum) interaction inhibition; AlphaScreen AMA1-biotinylated RON2 peptide binding; Potency, µM (highest dose often 58.2 µM), most hits filed as inhibitors; 360,000 tested, 0.2% active; AID 720542; note: nearly all actives have a fitted effect of over 45% in size
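AMA1 (3D7) with his tag at 25 nM final met compounds first, then biotinylated RON2 peptide at 25 nM; detection used donor plus acceptor beads, 10 µg/mL apiece, read by AlphaScreen after 30 min at room temperature.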
Numbers stand for hits; – = inactive; ? = inconclusive; · = no result given; [ ] = dose if it differs, or a comment. Unless noted, calls come from the whole dose curve; as a rule, active = well fitted curve in the direction sought with a large enough effect; inconclusive = small, poorly fitted or top-dose-only effect, or another doubt; inactive = no such curve, though single readings can be large; an effect the other way counts as inactive or inconclusive.

SMILES	Pf growth 96h	Pf growth 48h	HCV inhibitor	SARS PLpro yeast	NS1 function inh	AMA1 RON2 block
COc1ccc(CCNC(=O)CCCN2C(=O)C(c3ccccc3)Oc3cccnc32)cc1OC (stereo unspecified)	–	?	–	–	–	–
COc1cc2ncnc(NCc3ccc(C)cc3)c2cc1OC	?	?	–	–	–	–
CCCC(=O)Nc1cccc(S(=O)(=O)N(C)c2ccccc2)c1	–	–	?	–	–	–
COc1ccccc1N(C)S(=O)(=O)c1ccc(C)c(C(=O)Nc2nccs2)c1	?	11.7µM	–	–	·	–
C/C(=N\NC(=O)C(C)Sc1ccccc1)c1ccc([N+](=O)[O-])cc1 (stereo unspecified)	9.3µM	–	?	–	–	–
COCc1c(C(=O)N2CCN(S(=O)(=O)c3ccccc3Cl)CC2)oc2ccccc12	?	11.7µM	?	–	·	–
CCN(CC)P(=O)(Nc1ccccc1Br)c1ccc(N(C)C)cc1NC(=O)c1ccco1 (stereo unspecified)	9.3µM	?	?	–	·	–
C/C=C/c1cnc2c(c1)C(=O)N([C@H](C)CO)C[C@@H](C)[C@@H](CN(C)C(=O)NC1CCCC1)O2	·	·	·	·	·	–
COc1cccc(N(CC(=O)N2CCN(C)CC2)S(=O)(=O)c2ccc(C)cc2)c1	12µM	–	–	–	–	–
Clc1ccccc1-c1nnc2sc(-c3ccncc3)nn12	–	·	–	–	–	–
CCOC(=O)C1=C(COC(=O)/C=C/c2cccc([N+](=O)[O-])c2)NC(=O)NC1C (stereo unspecified)	–	–	–	–	·	–
Cc1ccc(/C=C/C(=O)Nc2ccc(O)c3c(=O)cc(-c4ccccc4Cl)oc23)cc1	10µM	?	?	–	–	–
O=C(C[n+]1ccc2ccccc2c1)c1ccc2ccc3ccccc3c2c1	·	·	·	·	?	–
N#Cc1nc(N2CCCCC2)nc(N2CCOCC2)n1	–	?	?	–	–	–
CCCCCc1c(C)nc(N2CCOCC2)[nH]c1=O	8.3µM	–	–	–	–	–
C/C(=N/NC(=O)c1ccncc1)c1ccc(NC(=O)c2ccccc2)cc1	?	–	–	–	–	–
CCC1CCCCN1CCCNC(=O)c1cn(CC)c2ccc(S(=O)(=O)N3CCc4ccccc4C3)cc2c1=O (stereo unspecified)	–	–	13µM	–	·	–
CN(C)CCCNC(NC(=O)/C=C/c1ccccc1)C(Cl)(Cl)Cl (stereo unspecified)	?	?	?	–	–	–
O=Cc1cn(CC(=O)Nc2ccc3c(c2)OCO3)c2ccccc12	–	–	–	–	·	–
CN1CCN(C(=O)CN2C(=O)COc3ccc(S(=O)(=O)N4CCOCC4)cc32)CC1	5.2µM	–	–	–	–	–
COc1ccc2nc(NC(=O)c3cccc(-c4cc5ccccc5oc4=O)c3)sc2c1	4.7µM	?	11µM	–	–	–[2.32 µM]
COc1ccc(-c2noc(CNC(=O)c3ccc4c(c3)OCO4)n2)cc1	–	–	–	–	–	–
CCOC(=O)C1(CCc2ccccc2)CCN(Cc2c(O)cccc2OC)CC1	–	0.26µM	?	–	–	–
Cc1ccc(-c2noc(CCC(=O)Nc3cccc(C(=O)NC4CC4)c3)n2)cc1	·	·	·	·	·	–
O=C(Nc1cc(C(F)(F)F)ccc1N1CCOCC1)C1=COCCO1	?	–	–	–	·	–
SMILES	Pf growth 96h	Pf growth 48h	HCV inhibitor	SARS PLpro yeast	NS1 function inh	AMA1 RON2 block
CCCn1ncc(CN2CCN(Cc3ccsc3)C(CCO)C2)c1C (stereo unspecified)	–	–	–	–	–	–
CCOc1ccc(CNC(=O)CCCc2cn(C)c3ccccc23)cc1OC	?	–	?	–	–	–
NC(=O)c1ccc(-n2nnnc2SCC(=O)NC2CCCCC2)cc1	13µM	–	–	–	–	–
C=CCOc1nc(-c2ccncc2)nc2ccccc12	–	7.4µM	5µM	–	–	–
Cc1conc1NC(c1cccs1)c1ccc2cccnc2c1O (stereo unspecified)	6.57µM	1.85µM	·	–	–	·
CC1(C)CC(=O)C2=C(C1)NC1=C(C(=O)c3ccccc31)C2c1ccc(Cl)cc1 (stereo unspecified)	?	?	11µM	–	–	?
COc1ccc(CCNc2nc(N3CCOCC3)nc(N3CCOCC3)n2)cc1OC	–	–	?	–	–	–
